PubChem BioAssay (EPA / NIEHS)
The source made the active and inactive calls. The calls were made as follows: active = hit-call score of the fitted dose curve at least 0.9, where 1 is the maximum; inactive = score below 0.9.

Each compound was assayed on Intercellular Adhesion Molecule 1 (ICAM1), ICAM1 (gene 3383) (assay: LTEA_HepaRG_ICAM1: Life Technologies and Expression Analysis (LTEA) Assay for Intercellular Adhesion Molecule 1 (ICAM1) using HepaRG (AID 2283507)). Conditions: mRNA level, 48 h; actives raise or lower the signal.
Procedure, shortened: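 Readout is qRT-PCR mRNA level, normalized to three housekeeping genes and fitted bidirectionally against 0.5% DMSO vehicle. Human HepaRG cultures received compound for 48 h, top concentration 100 uM with half-log dilutions.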

| SMILES | outcome | AC50 |
| --- | --- | --- |
| C#C[C@]1(O)CC[C@H]2[C@@H]3CCC4=CC(=O)CC[C@@H]4[C@H]3CC[C@@]21CC | inactive | – |
| O=C(O)c1ccccc1 | inactive | – |
| COC(=O)c1ccccc1C(=O)O | inactive | – |
| CC(C)(C)[C@@H](O)[C@@H](Cc1ccc(Cl)cc1)n1cncn1 | inactive | – |
| c1ccc2[nH]c(-c3cscn3)nc2c1 | inactive | – |
| N[C@@H](Cc1cc(I)c(Oc2ccc(O)c(I)c2)c(I)c1)C(=O)O | – | 40 µM (active) |
| CCOC(=O)c1ccc(O)cc1 | inactive | – |
| O=C(Nc1ccc([N+](=O)[O-])cc1Cl)c1cc(Cl)ccc1O | – | 6.3 µM (active) |
| COC(=O)c1ccc(I)cc1S(=O)(=O)NC(=O)Nc1nc(C)nc(OC)n1 | inactive | – |
| CCCN(CCC)C(=O)SCC | inactive | – |
| CCCCC(CC)COC(=O)c1ccccc1C(=O)O (stereo not drawn) | inactive | – |
| C[C@]12C[C@H](O)[C@H]3[C@@H](CCC4=CC(=O)CC[C@@]43C)[C@@H]1CC[C@@H]2C(=O)CO | inactive | – |
| S=C([S-])NCCNC(=S)[S-].[Mn+2] | – | 6.29 µM (active) |
| O=C(O)C1(C(=O)Nc2ccc(Cl)cc2Cl)CC1 | inactive | – |
| C=CCOC(Cn1ccnc1)c1ccc(Cl)cc1Cl (stereo not drawn) | – | 13.2 µM (active) |
| CCCOC(=O)NCCCN(C)C | inactive | – |
| COCCO | inactive | – |
| C#CCOC(=O)[C@@H](C)Oc1ccc(Oc2ncc(Cl)cc2F)cc1 | inactive | – |
| CC(=O)[C@H]1CC[C@H]2[C@@H]3CCC4=CC(=O)CC[C@]4(C)[C@H]3CC[C@]12C | – | 33.3 µM (active) |
| CCN(CC)C(=O)c1cccc(C)c1 | inactive | – |
| COc1c(Cl)ccc(Cl)c1C(=O)O | inactive | – |
| CCCCCOC(=O)COc1cc(N2C(=O)C3=C(CCCC3)C2=O)c(F)cc1Cl | inactive | – |
| CCC(C)OC(=O)N1CCCCC1CCO (stereo not drawn) | inactive | – |
| CCCCOCCOCCOCc1cc2c(cc1CCC)OCO2 | inactive | – |
| CCOC(=O)COc1cc(-n2ncc(C(F)(F)F)c(C)c2=O)c(F)cc1Cl | inactive | – |
| CCCN(CCC)c1c([N+](=O)[O-])cc(C(F)(F)F)c(N)c1[N+](=O)[O-] | inactive | – |
| CC1(C)C(C=C(Cl)Cl)C1C(=O)OCc1cccc(Oc2ccccc2)c1 (stereo not drawn) | inactive | – |

What follows are compounds tested on Insulin-like growth factor-binding protein 1 (IGFBP1), IGFBP1 (gene 3484) (assay: LTEA_HepaRG_IGFBP1: Life Technologies and Expression Analysis (LTEA) Assay for Insulin-like growth factor-binding protein 1 (IGFBP1) using HepaRG (AID 2283508)). Conditions: mRNA level, 48 h; actives raise or lower the signal.
Procedure, shortened: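 Thawed HepaRG cells are plated for 48 h, switched to serum-free induction medium, then dosed in duplicate for another 48 h (100 uM top, half-log steps). Lysates in RLT go to qRT-PCR, and gain or loss of signal is fitted relative to vehicle.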

| SMILES | outcome | AC50 |
| --- | --- | --- |
| C#C[C@]1(O)CC[C@H]2[C@@H]3CCC4=CC(=O)CC[C@@H]4[C@H]3CC[C@@]21CC | inactive | – |
| O=C(O)c1ccccc1 | inactive | – |
| CC(C)(C)[C@@H](O)[C@@H](Cc1ccc(Cl)cc1)n1cncn1 | inactive | – |
| c1ccc2[nH]c(-c3cscn3)nc2c1 | – | 29 µM (active) |
| N[C@@H](Cc1cc(I)c(Oc2ccc(O)c(I)c2)c(I)c1)C(=O)O | inactive | – |
| CCOC(=O)c1ccc(O)cc1 | inactive | – |
| O=C(Nc1ccc([N+](=O)[O-])cc1Cl)c1cc(Cl)ccc1O | – | 2.13 µM (active) |
| COC(=O)c1ccc(I)cc1S(=O)(=O)NC(=O)Nc1nc(C)nc(OC)n1 | inactive | – |
| CCCN(CCC)C(=O)SCC | inactive | – |
| CCCCC(CC)COC(=O)c1ccccc1C(=O)O (stereo not drawn) | inactive | – |
| C[C@]12C[C@H](O)[C@H]3[C@@H](CCC4=CC(=O)CC[C@@]43C)[C@@H]1CC[C@@H]2C(=O)CO | inactive | – |
| S=C([S-])NCCNC(=S)[S-].[Mn+2] | – | 0.194 µM (active) |
| O=C(O)C1(C(=O)Nc2ccc(Cl)cc2Cl)CC1 | inactive | – |
| C=CCOC(Cn1ccnc1)c1ccc(Cl)cc1Cl (stereo not drawn) | – | 30 µM (active) |
| CCCOC(=O)NCCCN(C)C | inactive | – |
| COCCO | inactive | – |
| C#CCOC(=O)[C@@H](C)Oc1ccc(Oc2ncc(Cl)cc2F)cc1 | inactive | – |
| CC(=O)[C@H]1CC[C@H]2[C@@H]3CCC4=CC(=O)CC[C@]4(C)[C@H]3CC[C@]12C | – | 27.4 µM (active) |
| CCN(CC)C(=O)c1cccc(C)c1 | inactive | – |
| COc1c(Cl)ccc(Cl)c1C(=O)O | inactive | – |
| CCCCCOC(=O)COc1cc(N2C(=O)C3=C(CCCC3)C2=O)c(F)cc1Cl | inactive | – |
| CCC(C)OC(=O)N1CCCCC1CCO (stereo not drawn) | inactive | – |
| CCCCOCCOCCOCc1cc2c(cc1CCC)OCO2 | inactive | – |
| CCOC(=O)COc1cc(-n2ncc(C(F)(F)F)c(C)c2=O)c(F)cc1Cl | inactive | – |
| CCCN(CCC)c1c([N+](=O)[O-])cc(C(F)(F)F)c(N)c1[N+](=O)[O-] | inactive | – |
| CC1(C)C(C=C(Cl)Cl)C1C(=O)OCc1cccc(Oc2ccccc2)c1 (stereo not drawn) | inactive | – |
